Over roughly 39,000 sequences, “fluorescence intensity (a.u.)” has its median near 4,300; the highest 2% begin near 39,000. This is one part of a sample in which the highest values are shown more often than they occur.
These sequences were tested against T1, OsSMF1 (Oryza sativa, UniProt Q6ZLB0 1-436) (assay: protein-binding microarray (RPBM); PBS, 2% BSA, 51.3 ng/ul salmon testes DNA, 50 uM zinc acetate, 200 nM TF, 25 C, 1 h; high values mean tight binding). Conditions: protein: recombinant; tags: N-terminal polyhistidine and DsRed monomer fusion (pET32a); chain copies: 2; label: CyDye5-dUTP incorporated in the synthesized complementary strand; 3' TTTTT single-stranded linker to array surface; dsDNA, one strand shown.
T1 sequence: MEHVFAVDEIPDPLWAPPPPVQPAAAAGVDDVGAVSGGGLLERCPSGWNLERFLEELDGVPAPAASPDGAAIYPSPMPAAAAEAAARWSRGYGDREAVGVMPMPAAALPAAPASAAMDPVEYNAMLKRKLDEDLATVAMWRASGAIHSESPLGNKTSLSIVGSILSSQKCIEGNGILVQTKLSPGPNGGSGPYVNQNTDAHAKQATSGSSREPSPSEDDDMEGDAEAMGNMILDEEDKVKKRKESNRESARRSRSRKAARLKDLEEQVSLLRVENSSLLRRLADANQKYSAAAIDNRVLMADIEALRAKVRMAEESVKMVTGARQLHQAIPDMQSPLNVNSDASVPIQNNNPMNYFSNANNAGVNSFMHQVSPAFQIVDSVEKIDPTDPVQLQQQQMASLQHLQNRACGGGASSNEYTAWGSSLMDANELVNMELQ
Procedure, shortened: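 Ni–NTA purification followed expression in E. coli BL21-CodonPlus of transcription factors fused N-terminally to a polyhistidine tag and DsRed. At 200 nM in PBS with 2% BSA, salmon testes DNA and 50 µM zinc acetate, the protein was incubated for 1 h at 25 °C with a custom Agilent array that had been primer-extended with Cy5-dUTP and blocked with 2% BSA. After washing, the array was read on an Axon 4000B scanner. The binding signal is per-feature fluorescence intensity in arbitrary units.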

Sequence | binding signal
GCTAGCTAAGAGCGAGCTTCATTAACATACGAGACAGAGACGGAGTCACCTAGTGCAG | 4530 fluorescence intensity (a.u.)
GACTAACAAAATCGTTGAAACTTGCGAAGTTTCTTTTGATCGGAGTCACCTAGTGCAG | 64700 fluorescence intensity (a.u.)
TTTATCAAATATTTTGTTCCAAAGCTTACATAAGCATATGCGGAGTCACCTAGTGCAG | 3320 fluorescence intensity (a.u.)
TCTGATATGGCATTGACGTGACACTTACGTGGCAATTCGACGGAGTCACCTAGTGCAG | 12500 fluorescence intensity (a.u.)
TTCCCAAAAGGAGGCCCAATGAGAACTTGTATAGTCCTATCGGAGTCACCTAGTGCAG | 19500 fluorescence intensity (a.u.)
AAATGCTGACTGGACTGCCACGTGTACGCCACGTAGACCACGGAGTCACCTAGTGCAG | 45400 fluorescence intensity (a.u.)
CAAACAAGGACCGTAGACACTCTAACCAACCCCAATAACACGGAGTCACCTAGTGCAG | 31300 fluorescence intensity (a.u.)
TTAAATTTGAAACAGTTTGACTTTGACCAGTCAAAGTCTTCGGAGTCACCTAGTGCAG | 8060 fluorescence intensity (a.u.)
ACATACATATATATATATATATATACATACATATATATATCGGAGTCACCTAGTGCAG | 3740 fluorescence intensity (a.u.)
AACAATAACAAGATTAAAATAAACTTCACACGTTGTAATGCGGAGTCACCTAGTGCAG | 3160 fluorescence intensity (a.u.)
ACCGCCGGTCCACTCACCCCTAACCCTAGCCGCTGCCGCCCGGAGTCACCTAGTGCAG | 4020 fluorescence intensity (a.u.)
GGGACGAGAGGAGCAACGCGCGGGCGCCGGCTGGCAAGAGCGGAGTCACCTAGTGCAG | 3960 fluorescence intensity (a.u.)
CTCCTTGACAACCAGCACCGATCCCTGAGTCACCCAACGACGGAGTCACCTAGTGCAG | 6120 fluorescence intensity (a.u.)
TTAGGCCTCTCACAGTGCTCTTAGCTGGACCGGTGCTACACGGAGTCACCTAGTGCAG | 3920 fluorescence intensity (a.u.)
TCCAGTTGTGCGTGGAGATGTTGGTGAAGAGCTTCCGCTGCGGAGTCACCTAGTGCAG | 4270 fluorescence intensity (a.u.)
GACCAAACCTCCAATTAACAAGGTAGTTTAACACACATCACGGAGTCACCTAGTGCAG | 16100 fluorescence intensity (a.u.)
CGTGCGACCCAGATCTCGCCACGTATGCGCGCGGATCGGCCGGAGTCACCTAGTGCAG | 10800 fluorescence intensity (a.u.)
ATCGTGATGCAAATGTCGAACTTGGAAGATATCCATGGATCGGAGTCACCTAGTGCAG | 39000 fluorescence intensity (a.u.)
AGGCTCCCCTGAGTCGTGACGTGCACTCGAAAGTCGAAAGCGGAGTCACCTAGTGCAG | 41100 fluorescence intensity (a.u.)
ATGAACTAAACGCACCCTTGTAAGTCTGACACACTGTGGACGGAGTCACCTAGTGCAG | 3720 fluorescence intensity (a.u.)
TTCTCCCTCTACTATTGCTGACGCCACCAACGCCCATGTGCGGAGTCACCTAGTGCAG | 13500 fluorescence intensity (a.u.)

Sequence | binding signal
TCCATTTTGGACCGCTGACGAGGACGATAGGAGCGTGAGTCGGAGTCACCTAGTGCAG | 4710 fluorescence intensity (a.u.)
TCCCCGTCTTTTCCTTCCGCCTCACCAACCTCGTCTCGTCCGGAGTCACCTAGTGCAG | 3330 fluorescence intensity (a.u.)
TTTATTAATATATATATATATATATATATATATATATATACGGAGTCACCTAGTGCAG | 7400 fluorescence intensity (a.u.)
GCTCATAGAGCTACACACTGATGACAAGACATAAGGGAAGCGGAGTCACCTAGTGCAG | 4350 fluorescence intensity (a.u.)
TCTGGACCACATAAACGAGAGAGAGAGAGAAGTCCAAGCCCGGAGTCACCTAGTGCAG | 47900 fluorescence intensity (a.u.)
GTTCAGAATGTGGTGGCGACGTAAGGTGATTTGGAAGGCGCGGAGTCACCTAGTGCAG | 43500 fluorescence intensity (a.u.)
GCATTATATTAGTAGGTCGTGTATTATATTAGTAGGTACTCGGAGTCACCTAGTGCAG | 4260 fluorescence intensity (a.u.)
ATAAAGTCCTTATCGGACACTAAACGCACTTTCCTAAAGACGGAGTCACCTAGTGCAG | 39200 fluorescence intensity (a.u.)
TGAGAATACCAGATGACAAAAGGTGACAGTAGTTAGGAACCGGAGTCACCTAGTGCAG | 4190 fluorescence intensity (a.u.)
CAAACCACAGTGTTCCACGTCATCATCAATTGACAGCCGTCGGAGTCACCTAGTGCAG | 37800 fluorescence intensity (a.u.)
TGTAGGTATAAGAGTGAGTTGGTGAATTATAGGGTAGACTCGGAGTCACCTAGTGCAG | 7410 fluorescence intensity (a.u.)
TTGTGTGCATTTCGGCATTTGGCTACAAGATTCTTGCAGTCGGAGTCACCTAGTGCAG | 39600 fluorescence intensity (a.u.)
GAGCGAGGCGAGGGTGGGGAGGCGGAGGAGGATGTCCAGGCGGAGTCACCTAGTGCAG | 4580 fluorescence intensity (a.u.)
ATATTATATTAAATTTGTAGTTTTACGATAATATGGTAAACGGAGTCACCTAGTGCAG | 25400 fluorescence intensity (a.u.)
ATACCATATGAGCAAATACGCAGGAATCAGTACTGTATTTCGGAGTCACCTAGTGCAG | 39500 fluorescence intensity (a.u.)
TTTCTCGGAATTTCTGGAAATTTTCTTGGAATTAGTAGAACGGAGTCACCTAGTGCAG | 65500 fluorescence intensity (a.u.)
CATCAGATGCGCCCATCGCTTGAAGGAGAGACGCCGAGACCGGAGTCACCTAGTGCAG | 27300 fluorescence intensity (a.u.)
AGGAGGGGTGGAGCTGGAGCTGGAGCTGTGCCAAACAGGCCGGAGTCACCTAGTGCAG | 3190 fluorescence intensity (a.u.)
TAGCATAGCCAACTGCTGACTCCAAATTATCTATAGTCAACGGAGTCACCTAGTGCAG | 3850 fluorescence intensity (a.u.)
CGGTGACGACCACCCCACCTCACGATCCAACGGCCAATACCGGAGTCACCTAGTGCAG | 4080 fluorescence intensity (a.u.)
CCAAATAGACTCTTACTTATAAGGGTTGAGTCTAGAGTGACGGAGTCACCTAGTGCAG | 6050 fluorescence intensity (a.u.)

Reference: PMC7819943, “Rice protein-binding microarrays: a tool to detect cis-acting elements near promoter regions in rice”
